The results in this text go back to the supplement of paper PMC6555819.

The assay has as its system VDR:RXRa (NR concentration 270 nM, RXRa partner concentration 90 nM). Description: PBM binding z-score (relative to random genomic background probes); higher = stronger binding; sequences stand for … in GC…GCGATTGACAGCGTAGAATGAAGG
As for the experimental part: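 Protein-binding microarray (Agilent 4x180K custom design, double-stranded 60-nt probes: 5' GC cap, 34-nt variable region, 24-nt constant primer region; full probe sequence given). Purified or IVT nuclear receptor:RXRα heterodimers (3:1 NR:RXRα, mostly 270:90 nM) or homodimers were incubated for 1 h in PBS with 2% milk and no ligand, then detected with Alexa488 antibodies. Fluorescence from o1-orientation probes (~5 replicates averaged) was converted to z-scores against 500 random hg19 background probes. Variable regions are seed direct-repeat (DR0–DR5) sites, all their single-nucleotide variants and half-site ablations.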
Turning to GCGACTGGGGCATCAGCAGGTTATCATAACTTAA, the PBM binding z-score was -0.0496. The same measure for ACCGAAAGGTCGTGAGGTGAGTATACAGAAAGGC: 3.62; for GAACCAAGGTGAATAGGTCGTTGATGAGTAGGCG: 0.843; for TCTTATAGGTAAAGGTGAAAGTCGAACGATATGA: 1.25. CCTACTGGGCCACGAGAGGTCATTGATTCAGTGA had a PBM binding z-score of 4.45.

ACTAGCAGGCTAAGTTTGGGTCACTCAAACAAAG displayed a PBM binding z-score of 0.216.

On to CGTCCAAGGTCATAGGAGGTCAGTGTAGACAGAT, for which the PBM binding z-score was determined as 6.49. The same measure for TCATATGGGTAAATGCTAGGTGAAAGTCCGATCT: 0.528. The same measure for GCTCGGAGGACAAGGTCAGAACTTTGTCCGTAGA: 1.37.

As for AATACAGGGTAATCGTAGGCCAGAGTACGCACAG, the PBM binding z-score was found to be 0.0104.

For ACTCGGAGGACAAAAGTCAGAGCTACGCCAGTGA, the PBM binding z-score is -0.553.

On to ACTAGCAGGCCGAGGGTCACTCAAGATTAGTCCG, for which the PBM binding z-score worked out at 1.52. The same measure for TAGCCTAGGTCATTGGGCGAGTATAGTACGCATC: 2.14.

In turn, ACTTACGGGTCAACCAGGTTATAGCACGCGTATA showed a PBM binding z-score of 6.72. Regarding CAGCCTAGGCCAGGGCCAGTATAGGAGGAACGTT, the PBM binding z-score was -1.

Sequence CCTGGTTGGTCAGGAGGTCACACACCGGATATGA gave a PBM binding z-score of 3.73. The same measure for TCGAGTAGGTTAGTCGGGGCATTCAACCAACATA: 2.31; for GCTTGAAGATCAAGGTTAAGAAAGACTAAGCTAA: 0.0982; for CGTCCAAGCTCAGAGAGGTCAGTGAATGCCGAGT: 2.2. In the case of TAGGCTAGGTCATGGGCCAGTATACCACGCGAAC it was 1.98; in that of ACTCGGAGTACAAAGGTCAGAGCTACGCCAGTGA, 3.59. For the sequence CATACTGGGTCAGCTAGGCCAGAGTAGGGACGGC, the PBM binding z-score is 1.19. Take TGAATGAGGTTATAAGATCTGGGAACGTTGCAAA: the PBM binding z-score was found to be 0.768. The same measure for CTCGAAAGGTCGTGCTCAGGTGAGTAAACCAAAC: 2.99. The same measure for CCTAGTTGGTCAGGAGGTCACAGACCGGATATGA: 3.64.

CGTACAAGGTCAATGCTAGGTCAGTGAAAGCATT gave a PBM binding z-score of 5.24.

ATCTCTAGGTAACAAATTCAGTGAAAGAGAGGAC registered a PBM binding z-score of 0.375.

As to TCAGACAGGTGAATGTAACTCAGGTACGCAGTCG, the PBM binding z-score amounted to 0.512. The same measure for AGTCAAAGTTCATCTAGGTAACGTTAGATATGCT: 5.11. The same measure for TCTTCTAGATCAACAGGAGGTTAAGAAAGATCGA: 0.728. In the case of CCTGCTAGGTTATGGTCAGCTAATCTACAGTATG it was -0.216; in that of GCTATTAGTTGAAAGGGCAACCGAATGATTCTCG, 0.531.

Consider CCTGCTAGGTCAATGGTCTGCTAAAGCAGCTCGC, for which the PBM binding z-score was 0.867. In the case of CCAGACAGGTGAGAAGGTAACTTAGCCTCGATTA it was 0.0956; in that of TCCGCTAGGTCAGTTGGTCAGCTAACGAGCTGCC, 0.232; in that of AGTCAAAGATCACTAGGTAACGTAAGATTCAGCT, -0.124. In the case of GCTAGCAGTCCATTTGGGTCACTCAATGACGGGC it was 0.562; in that of CCTAGTTGGTTAAGGTCACACACGCTATAGGTAC, 4.4.

In turn, GTAGCAAGGTGAATAGGTCGTTGATGAGTAGGCG had a PBM binding z-score of 0.451.

As to ATCTCTAGGTAACCAAGTTCAGTGGATGCCGAAC, the PBM binding z-score was found to be 4.04.
